# In PubChem BioAssay:
# The source made the active and inactive calls. Unless noted, the rule behind the calls is not given here.
# Assays:
# [1] = tested on: Wnt5a (protein binding on small-molecule microarray); assay: small molecules binding Wnt5a protein – biophysical, small-molecule microarray, 635/667 nm fluorescence, primary screen (AID 1142); settings: 635 nm fluorescence, higher = more signal;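 note: fluorescence read at 667 nm with signal to noise per printed feature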
# [2] = ATP-based viability of Huh7 replicon cells – cell-based, CellTiter-Glo luminescence, basal, 48 h, cytotoxicity control for HCV replication inhibitor project, primary screen (AID 1143); settings: higher = more signal, called active from +8 up or from −8 down;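 note: Huh7 hepatoma cells carrying a hepatitis C replication reporter with no stimulus; test concentration not given here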
# [3] = Pseudomonas biofilm growth suppression – PAO1 strain, BacTiter-Glo luminescence, LB-PBS, primary screen (AID 1144); settings: P. aeruginosa PAO1 biofilm, 12 h, higher = more signal
# [4] = basal CRE-LacZ reporter activity in PC12 – cell-based, unstimulated, primary screen (AID 1145); settings: no forskolin, luminescence, 4.5 h, higher = more signal, called active from +8 up or from −8 down
# [5] = forskolin-driven CRE-LacZ activity in PC12 – cell-based, CRE-LacZ reporter, forskolin-stimulated, primary screen (AID 1146); settings: luminescence, 4.5 h, higher = more signal, called active from +8 up or from −8 down;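 note: PC12 cells with 6xCRE LacZ reporter stimulated by forskolin 10 µM; beta-galactosidase reporter signal reflecting CREB driven transcription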
# [6] = biological target: Streptavidin (Streptomyces avidinii) (UniProt P22629); assay: compounds binding control protein streptavidin – biophysical, small-molecule microarray, 635/667 nm fluorescence, artefact control for SMM compound annotation, primary screen (AID 1147); settings: higher = more signal;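 note: signal reflects streptavidin binding to arrayed compounds as a control protein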
# [7] = probe aInhba binding on compound microarray – biochemical, small-molecule microarray, 635/667 nm fluorescence, primary screen (AID 1148); settings: higher = more signal;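 note: score merges 667nm spot fluorescence with signal-to-noise for antibody binding to printed compounds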
# [8] = biological target: Torsin-1A (Homo sapiens) (UniProt O14656); assay: TOR1A wild-type binding on microarray – cell lysate, small-molecule microarray, lysate, 635/667 nm, primary screen (AID 1149); settings: COS7 hTOR1A-WT lysate, 635 nm fluorescence, higher = more signal
# [9] = biological target: Torsin-1A (Homo sapiens) (UniProt O14656); assay: torsin A mutant lysate binding on microarrays – cell lysate, small-molecule microarray, COS7 lysate, 635/667 nm fluorescence, primary screen (AID 1150); settings: COS7 hTOR1A mutant lysate, 635 nm fluorescence, higher = more signal;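 note: score pools 667 nm emission and signal to noise measuring lysate protein binding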
# [10] = tested on: Sonic hedgehog protein (Shh); assay: Sonic hedgehog microarray binding compounds – biochemical, small-molecule microarray, 635/667 nm fluorescence, primary screen (AID 1151); settings: 635 nm fluorescence, higher = more signal;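 note: Shh protein binding to compounds spotted on small-molecule microarray slides; score combines spot fluorescence intensity with signal-to-noise across triplicate slides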
# Sequence of Torsin-1A (Homo sapiens) (O14656 whole entry, looked up): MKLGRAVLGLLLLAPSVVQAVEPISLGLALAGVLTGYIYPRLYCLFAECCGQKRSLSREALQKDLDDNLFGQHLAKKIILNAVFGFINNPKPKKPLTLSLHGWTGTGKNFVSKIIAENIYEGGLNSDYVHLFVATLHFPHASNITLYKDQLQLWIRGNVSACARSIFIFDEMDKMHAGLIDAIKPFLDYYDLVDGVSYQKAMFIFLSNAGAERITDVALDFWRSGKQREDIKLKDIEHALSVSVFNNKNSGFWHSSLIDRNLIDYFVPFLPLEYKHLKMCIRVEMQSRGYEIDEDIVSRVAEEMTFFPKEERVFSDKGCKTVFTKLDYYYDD
# Sequence of Streptavidin (Streptomyces avidinii) (P22629 whole entry, looked up): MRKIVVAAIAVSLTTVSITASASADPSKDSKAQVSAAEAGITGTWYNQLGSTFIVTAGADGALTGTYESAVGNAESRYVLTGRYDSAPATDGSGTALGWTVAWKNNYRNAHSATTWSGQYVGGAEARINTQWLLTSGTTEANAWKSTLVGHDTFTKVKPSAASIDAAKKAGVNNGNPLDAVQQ
Compound,composite z-score [1],z-score [2],z-score [3],z-score [4],z-score [5],composite z-score [6],composite z-score [7],composite z-score [8],composite z-score [9],composite z-score [10]
O=C1OCC=C[C@H]2OC34C=CCN(Cn5nnc6ccccc65)C(=O)[C@H]3N(CCO)C(=O)[C@@H]4[C@@H]12 (stereo not given in full),-0.26,0.473 (inactive),1.43 (inactive),0.455 (inactive),0.792 (inactive),-1.02,-0.208,1.09,-1.8,-0.793
C=CCC(OC(C)=O)[C@@H]1[C@@H](N(Cc2cccc3ccccc23)C(=O)c2ccc(C)cc2)c2cc(OCCCO)ccc2N1C(=O)Cc1ccc2ccccc2c1 (stereo not given in full),0.245,-0.72 (inactive),-0.234 (inactive),1.46 (inactive),-0.0127 (inactive),0.652,-0.101,0.125,-0.564,-0.0314
C=C(C(=O)CC[C@H](OC(=O)c1ccccc1-c1ccccc1C(=O)O)c1ccc(OCCO)cc1)C(C)C,0.686,-0.723 (inactive),-1.22 (inactive),0.611 (inactive),1.09 (inactive),-0.0151,0.0497,1.87,1.5,0.7
CO[C@H]1O[C@H](CO)[C@@H](OC(=O)Nc2ccccc2)[C@@H]2OC(=O)[C@@H](Cc3ccccc3)C/C=C/C[C@H](Cc3ccccc3)C(=O)O[C@@H]12,0.129,-0.0611 (inactive),-0.213 (inactive),-0.403 (inactive),-0.656 (inactive),-0.304,-0.0719,0.433,1.93,0.591
C=CC[C@]1(C(=O)NCCN2CCOCC2)N=C(c2ccc(OCCCO)cc2)O[C@H]1c1ccccc1,0.891,-0.541 (inactive),0.154 (inactive),2.55 (inactive),-0.0077 (inactive),0.416,0.119,2.03,1.44,0.638
COc1cc(Cc2cc3c(c(CCc4ccccc4)n2)[Si](C(C)C)(C(C)C)O[C@H]3c2ccccc2)cc(OC)c1OC,-0.0786,-4.48 (inactive),0.626 (inactive),0.875 (inactive),0.992 (inactive),0.537,0.182,0.707,-0.0236,-0.418
C=CCOC(=O)[C@H]1[C@@H]2C(=O)O[C@@H](c3ccccc3)[C@@H](c3ccccc3)N2[C@@H](c2ccc(OCCOC(=O)[C@H]3C[C@H]4C(=O)NCC(=O)N4[C@H]3c3ccc(O)cc3)cc2)[C@]12C(=O)Nc1ccccc12,0.592,-0.525 (inactive),-0.799 (inactive),-1.08 (inactive),-0.306 (inactive),0.341,0.615,0.603,1.14,2.22
C[C@@]1([C@@H](NS(=O)(=O)c2cccc3cccnc23)c2ccc(-c3ccccc3)cc2)C[C@H]1C1CCCCC1,0.17,-2.15 (inactive),0.33 (inactive),0.583 (inactive),-0.152 (inactive),1.15,0.417,-0.293,0.0327,-0.517
C=C(C(=O)CC[C@@H](OC(=O)c1ccccc1-c1ccccc1C(=O)O)c1ccc(CO)o1)C(C)C,0.389,-0.115 (inactive),-0.306 (inactive),1.47 (inactive),1.73 (inactive),-0.539,0.0051,1.28,0.317,1.65
O=C1O[C@@H](c2ccccc2)[C@@H](c2ccccc2)N2[C@@H](c3ccccc3OCCO)[C@]3(C(=O)Nc4ccc(C#CC5(O)CCCCCC5)cc43)[C@@H](C(=O)N3CCCCCCC3)[C@H]12,2.35,-5.6 (inactive),-0.349 (inactive),-0.168 (inactive),0.306 (inactive),2.41,2.16,3.29,3.08,2.06
[N-]=[N+]=NCc1ccccc1[C@H]1OC(c2ccc(OCCCO)cc2)=N[C@@]1(CCS(=O)(=O)c1ccccc1)C(=O)NCCN1CCOCC1,0.806,-0.712 (inactive),-0.561 (inactive),0.115 (inactive),-0.871 (inactive),0.38,0.54,0.234,0.183,-0.597
CN1C2C=C(c3ccc(CO)cc3)C(C3C(=O)N(C(N)=O)C(=O)C32)C1C1CC1 (stereo not given),-0.392,0.547 (inactive),-0.522 (inactive),-0.35 (inactive),0.527 (inactive),0.0747,-0.271,0.0973,0.0517,-0.104
C#CCN(C(=O)OC(C)(C)C)[C@H](CO)c1ccccc1,-0.1,-1.66 (inactive),-0.141 (inactive),0.0329 (inactive),-0.653 (inactive),-0.314,-0.128,0.435,0.411,0.0466
CCCN1C(=O)[C@@]2(c3ccc([N+](=O)[O-])cc3)CC(=O)N(C3CCCCC3)[C@@H]2c2ccc(CO)cc21,0.0899,0.677 (inactive),-0.0723 (inactive),0.389 (inactive),-0.131 (inactive),-0.397,-0.168,0.515,-0.187,1.08
